Outcome data for four compounds are collected here from PubChem BioAssay AID435001 (Southern Research Specialized Biocontainment Screening …, 2010).

Calls of active or inactive are those of the source. How the calls were made is not given here.

This assay deals with Large T antigen (Simian virus 40) (UniProt P03070). Briefly: large T antigen ATP hydrolysis inhibition – biochemical, ADP-Hunter, purified TAg, synthesized compounds (AID 435001). The note with it: purified TAg ATPase, ADP-Hunter fluorescence; series mostly up to 100 µM.
Large T antigen (Simian virus 40), sequence (P03070 whole entry, looked up): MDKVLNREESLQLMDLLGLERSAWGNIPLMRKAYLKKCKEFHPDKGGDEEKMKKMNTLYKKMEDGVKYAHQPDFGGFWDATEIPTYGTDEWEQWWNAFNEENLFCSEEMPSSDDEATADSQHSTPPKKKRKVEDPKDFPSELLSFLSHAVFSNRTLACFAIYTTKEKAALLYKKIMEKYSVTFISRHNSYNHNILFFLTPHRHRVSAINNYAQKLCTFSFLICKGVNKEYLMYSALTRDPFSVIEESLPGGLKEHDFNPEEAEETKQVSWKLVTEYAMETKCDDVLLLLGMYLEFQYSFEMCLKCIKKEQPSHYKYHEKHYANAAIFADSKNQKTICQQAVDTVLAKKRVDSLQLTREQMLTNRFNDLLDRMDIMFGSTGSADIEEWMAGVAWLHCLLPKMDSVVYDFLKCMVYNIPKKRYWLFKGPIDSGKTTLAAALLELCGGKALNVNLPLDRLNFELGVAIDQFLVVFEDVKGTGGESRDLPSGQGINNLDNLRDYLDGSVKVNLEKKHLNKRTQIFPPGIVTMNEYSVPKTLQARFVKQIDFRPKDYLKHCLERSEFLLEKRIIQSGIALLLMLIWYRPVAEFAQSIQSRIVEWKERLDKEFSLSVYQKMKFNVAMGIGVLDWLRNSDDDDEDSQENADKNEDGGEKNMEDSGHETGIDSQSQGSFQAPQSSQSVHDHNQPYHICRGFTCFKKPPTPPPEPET
On to `COc1ccc(C(C)(C)c2ccc(OC)cc2)cc1`, for which the compound was classed as inactive.

For the compound `COc1ccc(C2(c3ccc(OC)cc3)CC2)cc1`, the call was inactive. As for `COc1ccc(C(C)(O)c2ccc(OC)cc2)cc1`, the entry is “inactive”; as for `C=C(c1ccc(OC)cc1)c1ccc(OC)cc1`, “inactive”.
